Rows were chosen to be rich in hits. Some 2.7% of all compounds tested hit in one or more screens of this group.
MITF TRPM1 inh = MITF TRPM1 promoter inhibition in SK-MEL-5 cells. SK-MEL-5 TRPM1 promoter luciferase, 24 h. inhibition, % at 12.5 µM. 330,000 tested, 0.83% active;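 active = mean inhibition across replicates of 60% or more, whatever share of single replicates reaches that level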
HIF-2a block = blocks HIF-2a reporter activity; 360,000 tested, 0.72% active; inhibition, % at 18.8 µM; 786-0 RCC cells HIF-2a reporter, luciferase luminescence, overnight; AID 624352;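 active = inhibition of the luminescence signal of 40% or more relative to plate controls, in a single-dose primary screen at 18.75 µM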
KKLEB tox = counter-screen for CF NF-kB inhibitors: cytotoxicity. KKLEB CF airway cells viability, ATPlite luminescence, overnight; stronger effect = lower value; cells stimulated with P. aeruginosa culture filtrate. activity change (cytotoxicity), % at 5 µM. 360,000 tested, 0.36% active. AID 602141;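 active = corrected activity change at or below -50% at 5 µM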
CF NFkB block = blocks PAF-induced NF-kB reporter in cystic fibrosis cells; KKLEB NF-kB-GFP reporter, GFP fluorescence overnight; inhibition, % at 5 µM; 360,000 tested, 0.86% active;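 active = at least 50% inhibition at 5 µM, scaled per plate between neutral and stimulator controls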;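 note: PAF is a Pseudomonas aeruginosa culture filtrate used as stimulus; plate controls were PAF-stimulated DMSO wells for no effect and unstimulated DMSO wells for full effect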
Peg3 prom inh = inhibitors of Peg3 promoter; HeLa PEG-Prom luciferase reporter, luminescence, overnight; inhibition, % at 20 µM; 360,000 tested, 1.7% active; AID 588405;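 active = inhibition of at least 50% at 20 µM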
Shn3 inh set2 = reduces Shn3 3'UTR luciferase signal in osteoblasts | Clone20 osteoblast Shn3 3'UTR firefly luciferase, 24 h | AID 588674 | 360,000 tested, 0.52% active | inhibition, % at 12.5 µM;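 active = mean inhibition of at least 75% with every replicate also reaching 75%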;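 note: 0% = median of neutral control wells and 100% = pilot-screen positive control compound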
Mdm2-MdmX confirm = confirmation of inhibitors of human Mdm2/MdmX interaction, set 2. shares compounds with HIF-2a block. 740 tested, 99% active. AID 504601. SaOS-2 split-luciferase Mdm2/MdmX complementation, luminescence. inhibition, % at 8 µM;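 active = mean inhibition of the luminescence signal across two replicates at or above 26 percent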
Target sequence (O15151 whole entry, looked up): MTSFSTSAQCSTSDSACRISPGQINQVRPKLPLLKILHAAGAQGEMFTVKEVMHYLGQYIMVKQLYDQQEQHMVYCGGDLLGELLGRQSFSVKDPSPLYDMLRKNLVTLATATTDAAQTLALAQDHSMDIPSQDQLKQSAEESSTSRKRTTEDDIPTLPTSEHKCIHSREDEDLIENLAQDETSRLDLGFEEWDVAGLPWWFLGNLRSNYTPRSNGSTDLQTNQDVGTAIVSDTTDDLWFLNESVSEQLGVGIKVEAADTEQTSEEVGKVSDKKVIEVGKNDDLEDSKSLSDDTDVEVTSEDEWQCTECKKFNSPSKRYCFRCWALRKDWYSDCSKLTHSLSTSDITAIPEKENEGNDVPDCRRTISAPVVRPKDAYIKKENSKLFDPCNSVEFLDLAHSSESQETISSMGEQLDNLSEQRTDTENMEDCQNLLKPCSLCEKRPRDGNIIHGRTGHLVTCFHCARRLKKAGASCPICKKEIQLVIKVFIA
Target sequence (Q00987 whole entry, looked up): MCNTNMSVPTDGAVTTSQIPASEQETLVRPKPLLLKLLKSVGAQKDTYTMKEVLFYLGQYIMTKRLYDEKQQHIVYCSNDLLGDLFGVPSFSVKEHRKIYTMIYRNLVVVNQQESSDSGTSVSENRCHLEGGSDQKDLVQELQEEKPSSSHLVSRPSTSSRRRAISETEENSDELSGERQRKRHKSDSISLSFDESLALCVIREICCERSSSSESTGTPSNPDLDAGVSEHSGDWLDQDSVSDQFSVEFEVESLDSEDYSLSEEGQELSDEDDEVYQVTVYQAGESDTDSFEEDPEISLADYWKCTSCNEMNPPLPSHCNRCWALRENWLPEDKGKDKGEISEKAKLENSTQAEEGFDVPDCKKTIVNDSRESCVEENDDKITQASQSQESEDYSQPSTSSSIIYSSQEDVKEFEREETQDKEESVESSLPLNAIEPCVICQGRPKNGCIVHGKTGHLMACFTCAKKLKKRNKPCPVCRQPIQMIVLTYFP
HIF-2a conf = confirmation of HIF-2a inhibitors; shares compounds with HIF-2a block; 786-0 RCC cells, HIF-2a luciferase reporter luminescence, overnight; inhibition, % at 18.8 µM; 1,800 tested, 56% active;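 active = mean inhibition across four replicates of at least 40 percent at the single tested concentration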
HIF-1a cs = inhibits HIF-1a reporter, a counter-screen for HIF-2a inhibitors; MiaPaCa-2 HIF-1a luciferase reporter, desferoxamine, overnight; shares compounds with HIF-2a block; 1,800 tested, 72% active; inhibition, % at 18.8 µM;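 active = mean inhibition of the reporter signal across four replicates at the single tested dose of 50% or more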
The depositor's hits bear a star; ? = inconclusive; nt = no result given.

SMILES | MITF TRPM1 inh | HIF-2a block | KKLEB tox | CF NFkB block | Peg3 prom inh | Shn3 inh set2 | HIF-2a conf | HIF-1a cs | others
COc1ccc(C[C@H](N)C(=O)N[C@H]2[C@@H](O)[C@H](n3cnc4c(N(C)C)ncnc43)O[C@@H]2CO)cc1 | 108.6* | 94.9* | 7.2 | -18.1 | 102.3* | 4.6 | 94.9* | 105.1* | Mdm2-MdmX confirm=103.0*
C/C(=N\Nc1nc2ccccc2nc1C)c1ccccc1O | -8.8 | -41.1 | -2.8 | -8.5 | -33.3 | -16.0 | nt | nt
CC1CN(C(=O)c2cccc(S(=O)(=O)N3CCN(c4ccc(F)cc4)CC3)c2)CC(C)O1 (stereo unspecified) | 20.7 | 16.5 | -1.5 | 3.8 | 3.6 | -5.5 | nt | nt
Cn1c(COc2cccc3ccccc23)nnc1SCC(=O)OC1CCCCC1 | -5.3 | 66.8* | 8.2 | 5.7 | 5.6 | -2.7 | 27.9 | -4.3
COc1ccc(OC)c2sc(N(CCN(C)C)C(=O)/C=C/c3cccs3)nc12 | 66.6* | 78.0* | -97.7* | 68.0* | 104.4* | ? | 18.2 | 71.5*
COc1ccc([N+](=O)[O-])cc1CN1CCN(c2ncc(Cc3ccccc3)cn2)CC1 | nt | -2.4 | nt | nt | nt | nt | nt | nt
CSCCNC(=O)C1(C)CCN1C(=O)c1ccc(C(C)(C)C)cc1 (stereo unspecified) | nt | 8.6 | -6.6 | 12.3 | 3.8 | 19.3 | nt | nt
O[C@@H]1[C@@H](O)C=C2CCN3Cc4cc5c(cc4[C@H]1C23)OCO5 (stereo partly specified) | 63.4* | 51.5* | 32.1 | 57.0* | 63.3* | 19.6 | 40.2* | 103.1*
CCc1cccc(OCC(=O)Nc2ccccc2N2CCCC2)c1 | 5.1 | 4.7 | -4.7 | 28.3 | 22.2 | -7.1 | nt | nt
CCOC(=O)N1c2ccccc2Sc2ccccc21 | 8.2 | 27.6 | -0.1 | 16.4 | 15.4 | 12.7 | nt | nt
C[C@@H](CO)NC(=O)c1[nH]cnc1C(=O)Nc1ccc(CNC(=O)OC(C)(C)C)cc1 | nt | -2.0 | 10.8 | -5.3 | -7.9 | 1.1 | nt | nt
COc1cc(C=CC(=O)c2cc(OC)c(OC)c(OC)c2)cc(OC)c1OC | 67.5* | 59.0* | 7.0 | 24.0 | 71.4* | 61.9 | 89.3* | 104.7*
N#C/C(=C\c1ccccc1)C(=O)N(c1ccccn1)C1CCCCC1 | 12.8 | 45.4* | -2.6 | 1.0 | 21.9 | 12.6 | 45.9* | 20.2
O=C(NNc1nc2ccccc2o1)c1ccccc1 | nt | 47.0* | -8.0 | -4.9 | -20.3 | -38.4 | 80.2* | -26.1
COc1ccc(-c2cc(C(=O)O)c3ccccc3n2)c(OC)c1 | 5.5 | 19.8 | 7.3 | -7.4 | 8.3 | -4.4 | nt | nt
O=C(Nc1sc2c(c1C(=O)O)CCC2)c1ccccc1Cl | -8.9 | 68.0* | 9.6 | -6.0 | 20.2 | 7.0 | 96.9* | -24.8
COC(=O)CCCNC(=O)CCc1nnc(-c2ccc(-c3ccccc3)cc2)o1 | 17.4 | 48.2* | 11.7 | -17.8 | -90.2 | 22.3 | 52.4* | 26.3
COCCCNC(=O)COc1ccc(-c2nccc(-c3ccccn3)n2)cc1 | 8.5 | 40.2* | -2.8 | -0.4 | -14.3 | 45.1 | 39.5 | 27.1
Cc1ccc(-c2nc3ncccc3o2)cc1NC(=O)c1ccc([N+](=O)[O-])o1 | 81.5* | 53.5* | 0.9 | 11.3 | 56.8* | -36.8 | -6.8 | 102.1*
CCCNC(=O)C1(C)CCN(C(=O)c2ccc(C)c(F)c2)C1 (stereo unspecified) | nt | 5.3 | 10.7 | -16.9 | 0.5 | -13.8 | nt | nt
O=C(COC(=O)c1ccc(NS(=O)(=O)c2ccc(F)c(F)c2)cc1)NCC1CCCO1 (stereo unspecified) | -0.8 | 44.6* | 9.0 | -5.2 | 13.9 | -8.6 | -9.4 | 12.8
COc1ccccc1CNC(=O)COc1cc(O)c2c(c1)OC(C)(C)CC2=O | nt | -25.8 | -25.0 | -2.7 | -2.6 | 20.5 | nt | nt
Cc1cccc(N2CCN(C(=S)Nc3ccc4nc(N5CCN(C)CC5)cc(C)c4c3)CC2)c1C | 96.0* | 82.3* | -73.1* | 43.4 | 104.0* | 85.0 | -3.4 | 105.2*
COc1cc(OC)c(OC)cc1/C=C/C(=O)c1ccc(NS(=O)(=O)c2ccc(C)cc2)cc1 | 19.6 | 58.6* | 13.9 | 1.7 | 25.9 | 15.2 | 34.4 | 50.4*
COc1ccc(CCN2C(=O)COc3ccccc3C2C(=O)Nc2ccc3c(c2)OCCO3)cc1OC (stereo unspecified) | nt | -31.0 | nt | nt | nt | nt | nt | nt
SMILES | MITF TRPM1 inh | HIF-2a block | KKLEB tox | CF NFkB block | Peg3 prom inh | Shn3 inh set2 | HIF-2a conf | HIF-1a cs | others
O=[N+]([O-])c1ccc(Sc2ccncn2)c([N+](=O)[O-])c1 | nt | 69.7* | -55.4* | 89.9* | 97.1* | 57.6 | 60.9* | 104.1*
Cc1cc(C)nc(Sc2ccc([N+](=O)[O-])cc2[N+](=O)[O-])n1 | 30.8 | -40.0 | -19.8 | 25.4 | 44.4 | 1.5 | nt | nt
COc1ccc(C=C(C(C)=O)C(=O)c2ccccc2)cc1 | nt | -35.3 | 29.0 | -5.0 | -4.6 | -9.8 | nt | nt
C[C@H]1CN([C@@H](C)CO)C(=O)CCCn2nncc2CO[C@H]1CN(C)S(=O)(=O)c1ccc2ccccc2c1 | nt | 4.2 | -6.4 | -11.5 | 7.5 | -4.0 | nt | nt
CC(=O)c1ccc(S(=O)(=O)N2CCN(CC(=O)Nc3ccc(Cl)c([N+](=O)[O-])c3)CC2)cc1 | 1.3 | 7.3 | 1.7 | -5.6 | 14.9 | 27.4 | nt | nt
COC(C/C=C/C(=O)COCc1ccccc1)OC | -0.3 | -8.0 | -6.8 | 9.9 | -3.8 | -18.9 | nt | nt
OCC1OC(n2ccc3c2ncn2ncnc32)C(O)C1O (stereo unspecified) | nt | 54.0* | -57.1* | 68.4* | 35.4 | 9.3 | 37.1 | 54.1*
COc1ccc(C(C)(O)c2nc(-c3ccccc3C)cs2)cc1 (stereo unspecified) | nt | 3.1 | 1.0 | 16.3 | 17.6 | -10.6 | nt | nt
O=[N+]([O-])c1ccc(Sc2cccc3cccnc23)c([N+](=O)[O-])c1 | 75.8* | 17.0 | -5.7 | -21.9 | 96.7* | 93.1* | nt | nt | Mdm2-MdmX confirm=83.5*
CCc1nc(SCC(=O)N2c3ccccc3CC2C)c2c(C)c(C)sc2n1 (stereo unspecified) | 7.8 | 15.2 | 6.8 | -8.7 | 5.9 | 25.1 | nt | nt | Mdm2-MdmX confirm=101.5*
CCOc1cccc2sc(N(CCCN(C)C)C(=O)c3ccc(C(=O)c4ccccc4)cc3)nc12 | 11.6 | -6.3 | -12.2 | 28.3 | 30.4 | 6.5 | nt | nt
